Data published in PubChem BioAssay (NCATS).
Inconclusive results are not listed. Activity calls are given as the source filed them. Unless noted, calls come from the whole dose curve; as a rule, active = well fitted curve in either direction with a large enough effect (not every such curve was filed as active); inconclusive = small, poorly fitted or top-dose-only effect, or another doubt; inactive = flat fitted curve, though single readings scatter.

Legend:
[1] = AP1 Signaling Pathway (AID 357); details: ME-180 AP-1-bla reporter, EGF-induced, beta-lactamase ratio, 5 h; at 7.69 µM (top of the series) unless noted;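 note: ME-180 reporter cells stimulated with EGF at its EC50 level; % is set by controls: 0 for no effect and ±100 for the full control effect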
Summary of the method: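 Cells are seeded overnight, exposed to compound titrations and an EC50 level of EGF for 5 hours at 37 °C, then loaded with CCF4 dye for 2.5 hours. Beta-lactamase activity under the AP-1 element is read as a blue/green ratio.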

[2] = target: Cytochrome P450 1A2 (Homo sapiens) (UniProt P05177); test: p450-cyp1a2 (AID 410; calls by dose curve; note: potency is the fitted concentration of half-maximal effect;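 for activity change, negative = inhibition: -100% = full effect of reference inhibitor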)
Sequence of Cytochrome P450 1A2 (Homo sapiens) (P05177 whole entry, looked up): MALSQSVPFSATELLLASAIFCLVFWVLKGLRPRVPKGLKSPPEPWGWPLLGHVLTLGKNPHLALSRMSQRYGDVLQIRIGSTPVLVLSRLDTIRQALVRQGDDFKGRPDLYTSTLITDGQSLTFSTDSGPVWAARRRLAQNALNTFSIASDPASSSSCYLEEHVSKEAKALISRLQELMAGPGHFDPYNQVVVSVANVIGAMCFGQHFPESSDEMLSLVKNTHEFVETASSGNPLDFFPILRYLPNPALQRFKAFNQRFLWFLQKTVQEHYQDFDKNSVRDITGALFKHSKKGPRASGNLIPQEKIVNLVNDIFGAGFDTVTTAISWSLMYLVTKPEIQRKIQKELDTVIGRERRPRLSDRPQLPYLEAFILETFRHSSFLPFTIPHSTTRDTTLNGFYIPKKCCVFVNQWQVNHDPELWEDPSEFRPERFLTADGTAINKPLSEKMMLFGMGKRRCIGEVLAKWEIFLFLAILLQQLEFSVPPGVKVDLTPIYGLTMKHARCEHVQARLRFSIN
Summary of the method: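 O-Demethylation of luciferin 6' methyl ether by human CYP1A2 is monitored as luciferase luminescence. Substrate sits at Km (100uM); enzyme is 20nM. Values are scaled to 57 uM furafylline as maximal inhibition.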

[3] = Stat Signaling Pathway (AID 446); details: ME-180 SIE beta-lactamase reporter, IL-6 stimulated, 5 h; at 7.69 µM (top of the series) unless noted;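 note: ME-180 cervical cancer cells given 40 pM IL-6 alongside compound; SIE-controlled beta-lactamase reporter measured as 460/530 nm FRET emission ratio; % is set by controls: 0 for no effect and ±100 for the full control effect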
Summary of the method: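 FRET read-out (405 nm excitation, 460/530 nm emission) of a beta-lactamase reporter under a STAT-inducible element in ME-180 cervical carcinoma cells. Cells with compound receive 40 pM IL-6 for 5 h. Values are normalised to AC90 stimulation and AC90 JAK-inhibitor controls.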

[4] = target: Glucocorticoid receptor (Homo sapiens) (UniProt P04150); test: GR-GFP Redistribution (AID 450;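 active = compounds whose dose series gives a full or clear partial fitted curve of increased nuclear translocation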; note: potency is the fitted concentration of half-maximal effect); details: U2OS GR-GFP nuclear translocation, laser cytometry, 2 h
Sequence of Glucocorticoid receptor (Homo sapiens) (P04150 whole entry, looked up, the tested form may be a part): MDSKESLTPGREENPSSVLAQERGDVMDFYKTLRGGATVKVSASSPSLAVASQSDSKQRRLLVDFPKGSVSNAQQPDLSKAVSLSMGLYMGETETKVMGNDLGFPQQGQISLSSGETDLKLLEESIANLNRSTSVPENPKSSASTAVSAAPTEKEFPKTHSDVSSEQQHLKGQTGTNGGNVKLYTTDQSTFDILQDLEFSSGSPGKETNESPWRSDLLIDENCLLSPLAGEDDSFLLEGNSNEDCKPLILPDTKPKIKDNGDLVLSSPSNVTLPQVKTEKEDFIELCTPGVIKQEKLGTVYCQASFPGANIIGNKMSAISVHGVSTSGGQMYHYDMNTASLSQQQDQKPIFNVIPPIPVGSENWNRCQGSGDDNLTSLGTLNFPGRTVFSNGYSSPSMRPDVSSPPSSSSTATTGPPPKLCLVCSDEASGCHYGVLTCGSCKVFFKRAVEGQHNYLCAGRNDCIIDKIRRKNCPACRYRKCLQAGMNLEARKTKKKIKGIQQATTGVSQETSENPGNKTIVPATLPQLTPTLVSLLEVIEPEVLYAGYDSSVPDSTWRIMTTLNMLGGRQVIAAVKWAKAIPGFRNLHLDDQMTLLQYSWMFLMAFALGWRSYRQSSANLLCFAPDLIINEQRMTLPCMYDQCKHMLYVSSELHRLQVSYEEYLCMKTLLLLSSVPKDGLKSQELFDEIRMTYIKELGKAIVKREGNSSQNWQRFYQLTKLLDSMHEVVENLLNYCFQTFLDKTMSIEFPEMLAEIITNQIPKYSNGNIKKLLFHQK

[5] = target: Glucocorticoid receptor (Homo sapiens) (UniProt P04150); test: GR-EFC Redistribution (AID 451; calls by dose curve; note: potency is the fitted concentration of half-maximal effect); details: CHO-K1 GR-EFC translocation, beta-gal luminescence, 2 h
Summary of the method: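 Translocation of GR-ED fusion to nuclear EA restores b-gal, read by luminescence after 1 h room-temperature detection. Engineered CHO-K1 biosensor cells, 1,000/well, exposed 2 h at 37 C to titrations up to 46 uM final.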

[6] = target: Mitogen-activated protein kinase 10 (Mus musculus) (UniProt Q61831); test: JNK3 AlphaScreen Assay (AID 530);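 note: kinase came from lysate of stimulated human HepG2 cells; signal reports phosphorylation of biotinylated GST-cJun 1-79 at Ser73 with 10 µM ATP; % is set by controls: 0 for no effect and ±100 for the full control effect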
Summary of the method: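 qHTS titrations with 15 min compound pre-incubation before adding ATP (10 uM final). Read-out: AlphaScreen of Ser73-phosphorylated biotin-GST-cJun using HepG2 lysate JNK3 activated by IL-1β and TNFα.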

[7] = target: 3',5'-cyclic-AMP phosphodiesterase 4B (Homo sapiens) (UniProt Q07343); test: qHTS Assay for Inhibitors of PDE-IV (AID 607; active = well fitted activation curve with a large enough effect in the main read-out, with a control signal flat, not every such curve was filed as active; note: % of control where 0% means no effect)
Sequence of 3',5'-cyclic-AMP phosphodiesterase 4B (Homo sapiens) (Q07343 whole entry, looked up): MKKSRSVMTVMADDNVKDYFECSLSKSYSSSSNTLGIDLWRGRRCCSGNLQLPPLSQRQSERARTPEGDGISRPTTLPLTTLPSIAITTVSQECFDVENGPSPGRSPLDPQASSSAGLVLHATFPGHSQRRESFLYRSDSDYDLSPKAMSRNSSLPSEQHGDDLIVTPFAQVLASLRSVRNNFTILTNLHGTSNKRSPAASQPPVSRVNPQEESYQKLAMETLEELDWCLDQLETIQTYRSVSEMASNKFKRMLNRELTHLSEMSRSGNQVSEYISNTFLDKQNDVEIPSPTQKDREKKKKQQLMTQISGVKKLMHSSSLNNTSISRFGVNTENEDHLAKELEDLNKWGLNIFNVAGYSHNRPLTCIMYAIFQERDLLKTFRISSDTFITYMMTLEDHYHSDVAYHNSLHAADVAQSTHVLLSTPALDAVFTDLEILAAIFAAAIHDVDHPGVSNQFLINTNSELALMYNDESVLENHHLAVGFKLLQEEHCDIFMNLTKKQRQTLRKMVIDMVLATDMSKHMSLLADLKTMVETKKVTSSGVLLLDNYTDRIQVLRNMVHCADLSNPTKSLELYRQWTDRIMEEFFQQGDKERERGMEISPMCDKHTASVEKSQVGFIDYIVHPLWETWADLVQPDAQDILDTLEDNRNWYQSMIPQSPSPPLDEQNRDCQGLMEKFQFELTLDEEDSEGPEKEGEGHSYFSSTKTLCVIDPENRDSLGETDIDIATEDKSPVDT
Summary of the method: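 Cell-based read-out of cAMP via a modified cyclic nucleotide-gated channel and membrane potential dye (535/590 nm) in HEK293 cells expressing PDE4 endogenously. Compounds tested up to 22.9 uM final; 100 uM RO 20-1724 reference.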

[8] = target: Cytochrome P450 2C9 (Homo sapiens) (UniProt P11712); test: qHTS Assay for Inhibitors and Substrates of Cytochrome P450 2C9 (AID 883; active = well fitted curve in the direction sought with a large enough effect; an effect the other way counts as inactive or inconclusive; note: % is set by controls: 0 for no effect and ±100 for the full control effect; nearly all actives have a fitted effect of over 60% in size)
Summary of the method: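 Inhibition of CYP2C9 is scored as loss of luminescence, with 57uM sulphaphenazole defining 100% inhibition. Substrate Luciferin-H is used at 100uM, equal to its KM; enzyme at 10nM in 25mM KPO4, 60 min at 37C with NADPH regeneration.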

[9] = target: Cytochrome P450 3A4 (Homo sapiens) (UniProt P08684); test: qHTS Assay for Activators of Cytochrome P450 3A4 (AID 885; active = well fitted curve in the direction sought with a large enough effect; an effect the other way counts as inactive or inconclusive; note: nearly all actives have a fitted effect of over 65% in size)
Sequence of Cytochrome P450 3A4 (Homo sapiens) (P08684 whole entry, looked up): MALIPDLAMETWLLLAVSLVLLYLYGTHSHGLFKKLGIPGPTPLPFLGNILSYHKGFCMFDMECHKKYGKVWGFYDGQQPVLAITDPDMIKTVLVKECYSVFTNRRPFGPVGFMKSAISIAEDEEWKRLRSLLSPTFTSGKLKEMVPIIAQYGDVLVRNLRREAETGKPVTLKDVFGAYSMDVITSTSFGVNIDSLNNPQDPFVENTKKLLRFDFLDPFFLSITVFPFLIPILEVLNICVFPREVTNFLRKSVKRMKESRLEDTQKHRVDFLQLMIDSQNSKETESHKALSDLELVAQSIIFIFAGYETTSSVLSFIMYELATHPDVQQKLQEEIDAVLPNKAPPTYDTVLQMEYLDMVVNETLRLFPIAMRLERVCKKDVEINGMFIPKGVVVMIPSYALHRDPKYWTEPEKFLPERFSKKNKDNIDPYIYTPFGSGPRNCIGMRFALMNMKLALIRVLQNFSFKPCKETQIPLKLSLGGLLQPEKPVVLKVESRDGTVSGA
Summary of the method: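 Luminescent readout of luciferin formed from 25 uM Luciferin-PPXE (KM level) by 20 nM CYP3A4 in 200 mM KPO4, with 60 min NADPH-driven reaction at room temperature after 10 min compound exposure. Ketoconazole (57 uM) defined 100% inhibition.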

[10] = Confirmation and Secondary Assay for Modulators of Hemoglobin Beta Chain Splicing at IVS2 654 locus (AID 910; active = well fitted curve in the direction sought with a large enough effect; an effect the other way counts as inactive or inconclusive;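 note: HeLa cells stably carrying EGFP split by mutant beta-globin IVS2-654 intron; per-well total GFP intensity by laser scanning cytometry after 2-day treatment; % of control where 0% means no effect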)
Summary of the method: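 Readout: per-well total peak green fluorescence (488 nm ex, 500–520 nm em) from objects 5–250 µm, reflecting correct splicing of an EGFP-654 reporter. Compounds were applied for 2 days at 37 °C to overnight-plated HeLa EGFP-654 cells; controls were DMSO and 500 nM IVS2-654 PNA.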

[11] = Confirmation and Secondary Assay for Modulators of Hemoglobin Beta Chain Splicing at IVS2 705 locus (AID 930; active = well fitted curve in the direction sought with a large enough effect; an effect the other way counts as inactive or inconclusive;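 note: HeLa cells stably expressing the EGFP-705 splicing reporter; GFP fluorescence per well restored by corrected splicing of the IVS2-705 intron in EGFP; % of control where 0% means no effect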)
Summary of the method: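 First, HeLa EGFP-705 cells are seeded at 500/well in Optimem with 2% FCS and left overnight. Next, compound or DMSO is added for 2 days. Finally wells are laser-scanned and total peak GFP intensity scored.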

[12] = qHTS Assay for Lipid Storage Modulators (AID 1519; calls by dose curve); details: Drosophila S3 cells, BODIPY lipid droplet/cell ratio, laser cytometry, cells loaded with oleic acid; for activity change, negative = inhibition: at 57.5 µM (top of the series)
Summary of the method: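 Cells seeded at 5,000 per well were treated with compounds over a concentration series and loaded with oleic acid (400 uM, as added). Lipid droplet fluorescence (488 nm excitation, 500-530 nm channel) was read by laser-scanning cytometry and normalized to 20 uM Triacsin C.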

[13] = target: Ubiquitin carboxyl-terminal hydrolase 1 (Homo sapiens) (UniProt O94782); test: Inhibitors of USP1/UAF1: Pilot qHTS (AID 504865; active = well fitted curve in the direction sought with a large enough effect; an effect the other way counts as inactive or inconclusive;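 note: rhodamine fluorescence freed from ubiquitin-rhodamine substrate followed over time; top concentration of the series differs between compounds; % is set by controls: 0 for no effect and ±100 for the full control effect; nearly all actives have a fitted effect of over 35% in size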)
Sequence of Ubiquitin carboxyl-terminal hydrolase 1 (Homo sapiens) (O94782 whole entry, looked up): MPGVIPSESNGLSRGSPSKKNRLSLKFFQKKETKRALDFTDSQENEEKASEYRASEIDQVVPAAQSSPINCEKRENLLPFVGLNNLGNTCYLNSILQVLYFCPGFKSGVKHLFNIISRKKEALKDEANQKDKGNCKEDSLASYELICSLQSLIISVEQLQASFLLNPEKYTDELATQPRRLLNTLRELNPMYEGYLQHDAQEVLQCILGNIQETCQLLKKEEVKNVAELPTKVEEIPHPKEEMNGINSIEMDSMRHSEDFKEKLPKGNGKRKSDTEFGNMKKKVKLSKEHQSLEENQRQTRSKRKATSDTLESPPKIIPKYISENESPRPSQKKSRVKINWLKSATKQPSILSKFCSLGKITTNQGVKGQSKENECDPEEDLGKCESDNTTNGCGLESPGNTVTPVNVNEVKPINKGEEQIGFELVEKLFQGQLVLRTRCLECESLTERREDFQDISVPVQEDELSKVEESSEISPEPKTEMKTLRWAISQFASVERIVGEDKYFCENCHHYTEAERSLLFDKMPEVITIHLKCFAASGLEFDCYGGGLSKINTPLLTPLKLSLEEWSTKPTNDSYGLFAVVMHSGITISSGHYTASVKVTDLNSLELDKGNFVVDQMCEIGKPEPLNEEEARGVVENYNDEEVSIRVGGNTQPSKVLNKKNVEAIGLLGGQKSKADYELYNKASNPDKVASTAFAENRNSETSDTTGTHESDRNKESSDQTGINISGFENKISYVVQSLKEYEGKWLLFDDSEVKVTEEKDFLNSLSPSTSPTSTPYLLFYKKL
Summary of the method: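 USP1/UAF1 complex at 1 nM preincubated 15 min at room temperature with compound, then Ub-Rho substrate added at 150 nM final. Fluorescence (480/540 nm) read kinetically in 50 mM HEPES pH 7.8, 0.5 mM EDTA, 1 mM TCEP, 0.1 mg/ml BSA, 0.01% Tween-20.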

[14] = Primary qHTS for small molecule stabilizers of the endoplasmic reticulum resident proteome: Secreted ER Calcium Modulated Protein (SERCaMP) assay (AID 1508630; active = well fitted curve in the direction sought with a large enough effect; an effect the other way counts as inactive or inconclusive; note: % is set by controls: 0 for no effect and ±100 for the full control effect)
Summary of the method: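 The SH-SY5Y reporter protocol was run at 3 concentrations up to 38.3 uM (primary) or 11 concentrations (follow-up): 16 h compound, 100 nM thapsigargin for 4 h, then extracellular luciferase luminescence.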

[15] = target: Lysosomal acid glucosylceramidase (Homo sapiens) (UniProt P04062); test: Glucocerebrosidase-p2 (AID 348; in the data active = potency below about 10 µM; note: potency is the fitted concentration of half-maximal effect); details: purified GBA, blue fluorogenic substrate, 40 min
Sequence of Lysosomal acid glucosylceramidase (Homo sapiens) (P04062 whole entry, looked up): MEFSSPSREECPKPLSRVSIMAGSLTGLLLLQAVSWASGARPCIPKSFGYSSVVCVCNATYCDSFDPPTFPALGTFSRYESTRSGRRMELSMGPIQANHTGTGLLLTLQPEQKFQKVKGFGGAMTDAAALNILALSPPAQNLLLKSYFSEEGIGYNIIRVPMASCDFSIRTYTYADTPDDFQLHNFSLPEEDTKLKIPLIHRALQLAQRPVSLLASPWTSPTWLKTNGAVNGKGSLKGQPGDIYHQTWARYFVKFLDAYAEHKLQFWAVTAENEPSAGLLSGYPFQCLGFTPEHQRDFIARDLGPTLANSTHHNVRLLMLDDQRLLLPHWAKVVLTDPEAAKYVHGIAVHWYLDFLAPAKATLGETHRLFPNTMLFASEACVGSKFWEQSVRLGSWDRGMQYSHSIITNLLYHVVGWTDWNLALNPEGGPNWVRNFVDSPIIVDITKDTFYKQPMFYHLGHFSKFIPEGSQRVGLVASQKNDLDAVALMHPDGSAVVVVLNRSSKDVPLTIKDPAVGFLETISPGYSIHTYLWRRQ
Summary of the method: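 Normal human glucocerebrosidase (0.2 nM) with blue fluorogenic substrate (80 uM final) in citrate/phosphate pH 5.9 with 10mM sodium taurocholate, 0.01% tween-20; 40 min RT, NaOH/glycine stop; fluorescence Ex 365/Em 440; AC50 from a titration from 0.6 nM upwards.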

[16] = NFAT Signaling Pathway (AID 444); details: Jurkat NFAT-bla M1, carbachol, beta-lactamase ratio, 5 h; at 7.69 µM (top of the series) unless noted
Summary of the method: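 Read-out: CCF4 FRET ratio (460 nm/530 nm) after 1 h RT dye loading, used for %activity and AC50 from titration series. Cells: Jurkat NFAT-β-lactamase/M1 line, treated with compound plus 1 uM carbachol for 5 h, 37 °C.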

[17] = target: Cytochrome P450 2D6 (Homo sapiens) (UniProt P10635); test: qHTS Assay for Inhibitors and Substrates of Cytochrome P450 2D6 (AID 891; active = well fitted curve in the direction sought with a large enough effect; an effect the other way counts as inactive or inconclusive; note: potency is the fitted concentration of half-maximal effect; nearly all actives have a fitted effect of over 60% in size)
Sequence of Cytochrome P450 2D6 (Homo sapiens) (P10635 whole entry, looked up): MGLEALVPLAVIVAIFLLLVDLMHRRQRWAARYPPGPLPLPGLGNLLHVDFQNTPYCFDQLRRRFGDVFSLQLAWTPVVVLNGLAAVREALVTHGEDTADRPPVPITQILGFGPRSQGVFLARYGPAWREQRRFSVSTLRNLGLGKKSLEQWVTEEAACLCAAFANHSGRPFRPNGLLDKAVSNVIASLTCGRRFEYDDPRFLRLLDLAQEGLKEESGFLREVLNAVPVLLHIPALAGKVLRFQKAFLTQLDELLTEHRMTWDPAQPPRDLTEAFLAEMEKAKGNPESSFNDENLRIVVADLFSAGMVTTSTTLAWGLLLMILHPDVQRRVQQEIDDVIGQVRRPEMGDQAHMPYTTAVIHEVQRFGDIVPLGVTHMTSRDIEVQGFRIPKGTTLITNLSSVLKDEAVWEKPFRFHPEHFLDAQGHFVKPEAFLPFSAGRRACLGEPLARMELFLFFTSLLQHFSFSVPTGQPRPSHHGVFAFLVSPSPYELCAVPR
Summary of the method: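 Luminescent read-out of luciferin formed by 5 nM human CYP2D6 demethylating 30 uM Luciferin-ME EGE (Km level) over 60 min at room temperature after NADPH regeneration addition. Data normalized to full inhibition by 1.43 uM quinidine.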

[18] = target: Dual specificity protein kinase CLK4 (Homo sapiens) (UniProt Q9HAZ1); test: qHTS Assay for Inhibitors of CDC-like Kinase 4 (Kinase-Glo Assay) (AID 1770; active = well fitted curve in the direction sought with a large enough effect; an effect the other way counts as inactive or inconclusive; note: % is set by controls: 0 for no effect and ±100 for the full control effect; nearly all actives have a fitted effect of over 65% in size)
Sequence of Dual specificity protein kinase CLK4 (Homo sapiens) (Q9HAZ1 whole entry, looked up): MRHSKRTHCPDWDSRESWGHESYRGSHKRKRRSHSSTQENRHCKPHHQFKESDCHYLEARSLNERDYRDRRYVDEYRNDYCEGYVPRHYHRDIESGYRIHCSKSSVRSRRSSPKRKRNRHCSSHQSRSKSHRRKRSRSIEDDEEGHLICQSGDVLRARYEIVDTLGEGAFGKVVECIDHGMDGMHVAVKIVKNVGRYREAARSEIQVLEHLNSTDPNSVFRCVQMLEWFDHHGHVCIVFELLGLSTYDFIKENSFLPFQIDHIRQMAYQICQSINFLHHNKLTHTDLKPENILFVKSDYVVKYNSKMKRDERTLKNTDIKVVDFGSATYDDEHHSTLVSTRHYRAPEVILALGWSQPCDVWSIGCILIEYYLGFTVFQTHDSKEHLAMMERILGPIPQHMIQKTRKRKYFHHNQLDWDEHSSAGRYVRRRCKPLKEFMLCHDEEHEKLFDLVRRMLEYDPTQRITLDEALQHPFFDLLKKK
Summary of the method: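 25 nM Clk4 with 100 uM RS repeat peptide and 1 uM ATP (final) in Tris pH7.5, 10 mM MgCl2, 4.5 h at room temperature. Remaining ATP measured by Kinase-Glo luciferase luminescence.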

[19] = target: Dual specificity protein kinase CLK4 (Homo sapiens) (UniProt Q9HAZ1); test: qHTS Assay for Inhibitors of CDC-like Kinase 4 (ADP-Glo Assay) (AID 1771; active = well fitted curve in the direction sought with a large enough effect; an effect the other way counts as inactive or inconclusive; note: % is set by controls: 0 for no effect and ±100 for the full control effect; nearly all actives have a fitted effect of over 70% in size)
Summary of the method: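 Compounds are pin-transferred onto substrate mix (100 uM RS peptide, 1 uM ATP), then 25 nM Clk4 is added. After 1 hr at room temperature, ADP-Glo reagent runs 45 min, detection reagent 30 min, then luminescence is read.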

[20] = target: Dual specificity protein kinase CLK4 (Homo sapiens) (UniProt Q9HAZ1); test: qHTS Assay for Inhibitors of CDC-like Kinase 4 (ADP-FP Assay) (AID 1795; active = well fitted curve in the direction sought with a large enough effect; an effect the other way counts as inactive or inconclusive;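 note: recombinant human CLK4 phosphorylating RS repeat peptide at 1 µM ATP; % is set by controls: 0 for no effect and ±100 for the full control effect; nearly all actives have a fitted effect of over 60% in size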)
Summary of the method: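 Recombinant Clk4 (6.25 nM) phosphorylated 100 uM RS repeat peptide with 1 uM ATP in 25 mM Tris pH 7.5, 10 mM MgCl2, 0.5 mM EGTA, 2.5 mM DTT, 0.01% Triton X-100 for 1 h. ADP was detected by Transcreener ADP2 competitive fluorescence polarization after 30 min at room temperature.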

[21] = qHTS Assay for Identification of Small Molecule Agonists for Hypoxia Response Element Signaling Pathway (AID 914; active = well fitted activation curve with a large enough effect in the signal ratio, with a control signal flat, not every such curve was filed as active; the % refers to the signal ratio; note: % of control where 0% means no effect); details: ME-180 (cervical carcinoma) HRE-bla reporter, beta-lactamase ratio, CoCl2, 17 h; activation: stronger effect = higher value
Summary of the method: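 Positive modulation of EC50 CoCl2-induced hypoxia response element signaling is measured in ME-180 cells with a beta-lactamase reporter. Compounds are titrated, incubation runs 17 hours, and %Activity derives from the blue/green ratio.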

[22] = measured here: cell count channel max response
[23] = measured here: lipid channel max response

CN(C)c1ccc(-c2nc(N(C)Cc3ccco3)c3ccccc3n2)cc1
11.3%: max response [12, 23]
0.88%: max response [12, 22]
inactive: activity change, negative = inhibition [1] 25.1% | activity, negative = inhibition [3] 26.1% | Potency [4] > 46 µM | Potency [5] > 46 µM | outcome [6] | Potency [7] | activity change, negative = inhibition [8] 33.8% [at 2.29 µM] | Potency [9] | outcome [10] | outcome [11] | activity change, negative = inhibition [12] 10.8% | Potency [13] | Potency [14]
active: Potency [2] 0.631 µM

Cc1noc(C)c1C(=O)N1CCC2(CC1)CN(c1ccccc1)C2
inactive: Potency [15] > 11.4 µM | activity change, negative = inhibition [1] -19.3% | Potency [2] | activity change, negative = inhibition [16] 3.6% | activity, negative = inhibition [3] -19% | Potency [5] > 46 µM | outcome [6] | Potency [7] | Potency [14]

COc1ccccc1CN1CC[C@@]2(CCCN(C(=O)c3cccn3C)C2)C1
active: Potency [17] 0.316 µM
13.2%: max response [12, 23]
inactive: Potency [15] > 11.4 µM | Potency [2] | activity change, negative = inhibition [16] -9.11% | activity, negative = inhibition [3] -10.5% | Potency [5] > 46 µM | outcome [6] | Potency [7] | Potency [9] | activity change, negative = inhibition [12] 3.67% | Potency [14]
9.96%: max response [12, 22]

COC(=O)N1CCC2(CCN(C(=O)Nc3ccccc3)CC2)CC1
inactive: Potency [2] | activity change, negative = inhibition [16] 4.8% | activity, negative = inhibition [3] 0.0402% | Potency [5] > 46 µM | outcome [6] | Potency [7] | activity change, negative = inhibition [12] 5.74% | Potency [14]
17.4%: max response [12, 23]
8.07%: max response [12, 22]

Cc1noc(C)c1C(=O)N1CCC[C@@]2(CCN(C(=O)NC(C)C)C2)C1
18.4%: max response [12, 23]
inactive: Potency [15] > 11.4 µM | Potency [2] | activity change, negative = inhibition [16] 7.59% | activity, negative = inhibition [3] -12.3% | Potency [5] > 46 µM | outcome [6] | Potency [7] | activity change, negative = inhibition [12] 3.68% | Potency [14]
13.4%: max response [12, 22]

Cn1cc(-c2nc3cnc(Oc4ccccc4)nc3n(C)c2=O)c2ccccc21
active: Potency [2] 12.6 µM
inactive: Potency [15] > 11.4 µM | activity change, negative = inhibition [1] 0.766% | activity change, negative = inhibition [16] -2.6% | activity, negative = inhibition [3] 24.9% | Potency [4] > 9.22 µM | Potency [5] > 46 µM | outcome [6] | Potency [18] | Potency [19] | Potency [20] | Potency [13] | Potency [14]

O=C(Nc1cccc(F)c1)N1CC[C@@]2(CCCNC2)C1
-1.25%: max response [12, 22]
6.61%: max response [12, 23]
inactive: Potency [15] > 11.4 µM | Potency [2] | activity change, negative = inhibition [16] -0.699% | activity, negative = inhibition [3] -0.756% | Potency [5] > 46 µM | outcome [6] | Potency [7] | Potency [9] | activation [21] 0.832% | activity change, negative = inhibition [12] 3.99% | Potency [14]
